From PubChem BioAssay (NCI)
About 83,000 compounds went through this panel and 20% of them were active in at least one assay; those are over-represented in the sample as a whole.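 Method: cells in 96-well plates; compound added at one concentration; 48 h incubation; percent growth measured; values under 10 scored active.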 Values without a mark were called inactive. Active and inactive are the calls of the source.

Tests used:
Assay in all cases: NCI-60 one-dose screen, 48 h (100 = growth as untreated, 0 = no growth, -100 = all killed)
Conditions in all cases: 10 µM unless noted
HCT-15 colon = test system: HCT-15 colon
HT29 colon = test system: HT29 colon
SNB-75 CNS = test system: SNB-75 CNS
SNB-19 CNS = test system: SNB-19 CNS
U251 CNS = test system: U251 CNS
PC-3 prostate = test system: PC-3 prostate
SK-MEL-5 melanoma = test system: SK-MEL-5 melanoma
UACC-62 melanoma = test system: UACC-62 melanoma
LOX IMVI melanoma = test system: LOX IMVI melanoma
SK-MEL-28 melanoma = test system: SK-MEL-28 melanoma
SK-MEL-2 melanoma = test system: SK-MEL-2 melanoma
EKVX NSCLC = test system: EKVX NSCLC
SN12C renal = test system: SN12C renal
UO-31 renal = test system: UO-31 renal
TK-10 renal = test system: TK-10 renal
ACHN renal = test system: ACHN renal
CAKI-1 renal = test system: CAKI-1 renal
A498 renal = test system: A498 renal
CCRF-CEM leukemia = test system: CCRF-CEM leukemia
MOLT-4 leukemia = test system: MOLT-4 leukemia

Structure (SMILES) | growth (HCT-15 colon) | growth (HT29 colon) | growth (SNB-75 CNS) | growth (SNB-19 CNS) | growth (U251 CNS) | growth (PC-3 prostate) | growth (SK-MEL-5 melanoma) | growth (UACC-62 melanoma) | growth (LOX IMVI melanoma) | growth (SK-MEL-28 melanoma) | growth (SK-MEL-2 melanoma) | growth (EKVX NSCLC) | growth (SN12C renal) | growth (UO-31 renal) | growth (TK-10 renal) | growth (ACHN renal) | growth (CAKI-1 renal) | growth (A498 renal) | growth (CCRF-CEM leukemia) | growth (MOLT-4 leukemia)
COCCNC(=O)Cc1cc(-c2ccc(Cl)cc2)n(-c2ccccc2)c1C | 81.8% | 84.8% | 68.5% | 79.2% | 84.5% | 81% | 79.3% | 59.4% | 85.5% | 103% | 90.7% | 85.4% | 87.6% | 71.1% | 95.3% | 92.5% | 73.5% | 89.9% | 88.1% | 
CC(C)n1nc(-c2ccc3oc(N)nc3c2)c2c(N)ncnc21 | 0.972% (active) | 4.07% (active) | -51.4% (active) | 0.364% (active) | 1.15% (active) | 0.237% (active) | -40.3% (active) | -45% (active) | -16.4% (active) | -24% (active) | -19.5% (active) | -27.2% (active) | 3.13% (active) | -20.9% (active) | -30.4% (active) | -14% (active) | 2.4% (active) | -50.4% (active) | 11.7% | 6.39% (active)
C=C(C[n+]1ccccc1)[C@@H]1CC[C@]2(C(=O)OC)CC[C@]3(C)[C@H](CC[C@@H]4[C@@]5(C)CCC(=O)C(C)(C)[C@@H]5CC[C@]43C)[C@@H]12 | 104% | 78% | 83.9% | 73.8% | 82.8% | 68% | 80.2% | 51.8% | 93.7% | 69% | 89% | 93.4% | 87.8% | 86.4% | 102% | 95.4% | 83.5% | 88.7% | 82.6% | 
CN(C)c1ccc(/C=C/C2=[N+](C)c3ccccc3C2(C)C)cc1 | 39.5% | 12.5% | 36.3% | 13.2% | 19.2% | 4.64% (active) | -4.87% (active) | 9.39% (active) | 15.2% | 35.4% | 16.4% | 22.6% | -9.66% (active) | 19.4% | 30.4% | 14% | 29.3% | 66.6% | 11.9% | -6.54% (active)
CN1/C(=C/C=C/c2n(Cc3ccc4ccccc4c3)c(Cl)c(Cl)[n+]2Cc2ccc3ccccc3c2)Oc2ccccc21 | -72.9% (active) | -79.7% (active) | -63.6% (active) | -96.3% (active) | -97.3% (active) | -78.4% (active) | -99.4% (active) | -94.4% (active) | -93.8% (active) | -89.5% (active) | -87.9% (active) | -91.7% (active) | -92.9% (active) | -93.1% (active) | -90.5% (active) | -96.6% (active) | -94.1% (active) | -77.9% (active) | -52.7% (active) | 
C#CC#CC#CC#CC#CC#CC#CC#CC[C@@H]1OC[C@H](COC(=O)O[C@@H](C(=O)O[C@H]2C[C@@]3(O)[C@@H](OC(=O)c4ccccc4)[C@@H]4[C@]5(OC(C)=O)CO[C@@H]5C[C@H](O)[C@@]4(C)C(=O)[C@H](OC(C)=O)C(=C2C)C3(C)C)[C@@H](NC(=O)c2ccccc2)c2ccccc2)O1 | 98.8% | 4.07% (active) | 34.9% | 38.1% | 28.5% | 26.1% | 48.7% | 35% | 34.3% | 52.2% | 44.2% | 65.8% | 38.6% | 99.6% | 93.3% | 79.3% | 71% | 21.3% | 13.8% | 30.9%
O=C(/C=C/c1ccc([N+](=O)[O-])cc1)c1cccc(Nc2nc(Nc3ccccc3)nc(Nc3ccccc3)n2)c1 | 68.6% | 68.2% | 52.4% | 93.7% | 58% | 62.1% | 62.8% | 82.7% | 67.9% | 88.3% | 37.5% | 65.1% | 89.1% | 38.9% | 66.3% | 80% | 72.5% | 70% | 46.2% | 
CCN(CC)CCCNC(=O)c1c2c(n3ccccc13)C(=O)c1ncccc1C2=O | -73.6% (active) | -28.5% (active) | -87.2% (active) | -71.3% (active) | -83.8% (active) | -19.8% (active) | -99.2% (active) | -53.8% (active) | -71.2% (active) | 22.8% | -55.3% (active) | -84.5% (active) | -56% (active) | -19.8% (active) | -0.124% (active) | -34.5% (active) | 11.8% | -73% (active) | -36.2% (active) | 
CCNCCNc1c(C)c(-c2ccc(C(F)(F)F)cc2)c(C#N)c2nc3ccccc3n12 | 78.6% | 77.3% | 57.6% | 78.6% | 78.8% | 76.1% | 87.2% | 92.4% | 82.5% | 103% | 102% | 92.4% | 67.2% | 79.1% | 109% | 82.5% | 92.3% | 69.6% | 86.9% | 90.9%
O=C1CC2C=CCN2C=C1NC(=O)c1ccccc1 (stereo not given) | 100% | 97.9% | 96.8% | 108% | 97.2% | 99.7% | 100% | 109% | 99.3% | 103% | 118% | 94.6% | 99.5% | 98.2% | 93.5% | 104% | 101% | 102% | 109% | 96.3%
NCCNc1ccc([N+](=O)[O-])cc1 | 108% | 101% | 96.2% | 101% | 102% | 105% | 118% | 106% | 105% | 108% | 97.2% | 137% | 103% | 87.1% | 96.2% | 108% | 113% | 106% | 94.5% | 96.2%
CCOC(=O)CCC(=O)P(=O)(O)O | 108% | 95.9% | 146% | 92.6% | 102% | 62.8% | 104% | 96.6% | 104% | 93.6% | 104% | 106% | 108% | 105% | 99.3% | 91.6% | 137% | 107% | 75.1% | 62.6%
O=C(/C=C/C12c3ccccc3C(c3ccccc31)C1C(=O)NC(=O)C12)c1cccs1 (stereo not given) | 26.3% | 22.6% | 17.1% | 39.2% | 15.8% | 33.6% | 54.8% | 37.2% | 28.6% | 45.8% | 38.5% | 50.3% | 36.4% | 42.6% | 48.7% | 45.8% | 52.2% | 46.9% | 0.0532% (active) | 10.5%
COc1cc(CNC(=O)CCCC/C=C/C(C)C)ccc1OCc1cn(-c2cccc([N+](=O)[O-])c2)nn1 | 77.9% | 88.9% | 92% | 68.2% | 85.3% | 82.2% | 93.2% | 70.1% | 92.9% | 106% | 88.4% | 95.1% | 89.5% | 74.7% | 105% | 81.7% | 79% | 78.9% | 90.2% | 86.6%
CC/C(=C(/c1ccc(Cl)cc1)c1ccc(OCCN(CC)CC)cc1)c1ccc(OC)cc1 | 16.7% | -3.6% (active) | 97.2% | 69.5% | 33.5% | 33.9% | 46.1% | 72.8% | 42.3% | 56% | 89.5% | 62.2% | 67.5% | 67.5% | 64.9% | 79.4% | 77% | 104% | 24.3% | 19.7%
COc1cc(-c2c(-c3ccccc3)c[nH]c2C(=O)NCCCO)c(OC)c2c1OCO2 | 107% | 106% | 92.9% | 97.5% | 104% | 99.1% | 99.1% | 93.7% | 99.5% | 107% | 109% | 99.2% | 97.1% | 85.7% | 99% | 98.9% | 91.1% | 74.6% | 88.8% | 92.5%
